Mtb FBA inh: inhibitors of M. tuberculosis fructose-bisphosphate aldolase; inhibition, % at 1 µM; purified M. tuberculosis FBA, fluorescence read-out; 360,000 tested, 2.3% active; in the data active means inhibition above about 27%;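 further: 0% = vehicle and 100% = reference inhibitor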
Target sequence (P9WQA3 whole entry, looked up): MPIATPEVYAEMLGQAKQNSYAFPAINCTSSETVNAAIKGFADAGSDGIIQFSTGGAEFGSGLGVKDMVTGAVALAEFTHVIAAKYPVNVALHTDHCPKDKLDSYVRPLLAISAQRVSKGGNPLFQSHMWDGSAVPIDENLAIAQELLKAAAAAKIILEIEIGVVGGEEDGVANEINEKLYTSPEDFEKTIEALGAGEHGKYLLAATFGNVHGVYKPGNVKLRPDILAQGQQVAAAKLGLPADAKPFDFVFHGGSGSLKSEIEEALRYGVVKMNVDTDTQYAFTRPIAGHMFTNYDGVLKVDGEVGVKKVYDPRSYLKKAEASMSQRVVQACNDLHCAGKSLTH
Mtb betalactam: beta-lactam sensitization of Mtb H37Rv | inhibition, % at 25 µM | AID 434955 | 330,000 tested, 0.27% active | M. tuberculosis H37Rv growth with meropenem, percent inhibition; call rule not given here;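 further: growth measured after seven days incubation then overnight dye step; 0% = bacteria only wells and 100% = bacteria with antibiotic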
GDH-TPI counter-1: counter-screen for M. tuberculosis FBA inhibitors: GDH-TPI coupled enzymes. GDH-TPI coupled enzyme counterscreen, NADH absorbance. 360,000 tested, 1.2% active. inhibition, % at 4.8 µM;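 further: 0% = DMSO wells and 100% = wells lacking the enzyme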
MazEF act: MazEF (E. coli) toxin RNase activation | P0AE70 | FAM/BHQ RNA-DNA oligo cleavage fluorescence, 5 h | activation, % at 20 µM | 350,000 tested, 0.32% active | AID 504720; in the data active means activation above about 50%
Target sequence (P0AE70 whole entry, looked up): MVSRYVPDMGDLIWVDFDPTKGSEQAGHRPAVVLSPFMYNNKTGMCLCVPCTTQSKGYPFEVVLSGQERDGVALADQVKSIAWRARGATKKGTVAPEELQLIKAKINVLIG
CCHF vOTU inh: CCHFV vOTU protease inhibition; 370,000 tested, 0.55% active; inhibition, % at 11.5 µM; AID 651958; Pep-AMC fluorescence; further: 0% = vehicle wells with enzyme and 100% = no enzyme wells
Mtb FBA inh conf: confirmation of M. tuberculosis fructose-bisphosphate aldolase inhibitors | 5,600 tested, 78% active | purified M. tuberculosis FBA, fluorescence read-out | shares compounds with Mtb FBA inh | AID 651616 | inhibition, % at 1 µM; in the data active means inhibition above about 27%;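 further: 0% = vehicle wells and 100% = reference inhibitor wells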
GDH-TPI counter-2: counter-screen for M. tuberculosis FBA inhibitors: GDH-TPI coupled enzyme inhibition. GDH-TPI coupled enzyme counterscreen, fluorescence. 5,600 tested, 81% active. inhibition, % at 1 µM. shares compounds with Mtb FBA inh; in the data active means inhibition above about 10%
Starred values were filed as active, the others as inactive. Hits are enriched below; roughly 4% of the tested compounds scored in any of these assays. Unless noted, no stated cut-off is given here; in the data, active means inhibition above about 30%; inactive means the rest.

What do the screens show for `Fc1ccc2nc(Nc3nc4cc5c(cc4s3)OCO5)sc2c1`?
Mtb FBA inh: 38*; Mtb betalactam: 77; GDH-TPI counter-1: 13; MazEF act: 3; CCHF vOTU inh: -6; Mtb FBA inh conf: 56*; GDH-TPI counter-2: 52*

Results for Cc1ccc(S(=O)(=O)N2CCC(C(=O)NNC(=O)c3ccccc3O)CC2)cc1C ?
Mtb FBA inh: 30*; Mtb betalactam: -1; GDH-TPI counter-1: -4; MazEF act: -3; CCHF vOTU inh: 12; Mtb FBA inh conf: active; GDH-TPI counter-2: active

Results for Cc1cccc(C(=O)Nc2cccc(C(=O)N/N=C/c3ccccn3)c2)c1 ?
Mtb FBA inh: 48*; Mtb betalactam: -2; GDH-TPI counter-1: 1; MazEF act: 1; CCHF vOTU inh: 20; Mtb FBA inh conf: 6; GDH-TPI counter-2: -11

What do the screens show for `FC(F)(F)c1cc(-c2cccs2)nc(-n2cc(Cl)cn2)n1`?
Mtb FBA inh: 30*; Mtb betalactam: 0; GDH-TPI counter-1: 20; MazEF act: -6; CCHF vOTU inh: 5; Mtb FBA inh conf: 41*; GDH-TPI counter-2: 35*

Results for CNC(=O)/C(C#N)=C/c1c(N2CCN(C)CC2)nc2c(C)cccn2c1=O ?
Mtb FBA inh: 28*; Mtb betalactam: -1; GDH-TPI counter-1: 17; MazEF act: -1; CCHF vOTU inh: -28; Mtb FBA inh conf: 62*; GDH-TPI counter-2: 59*

How did COC(=O)c1ccc(C(=O)OC)c(NC(=S)N2CCC(C(N)=O)CC2)c1 do in these assays?
Mtb FBA inh: 18; Mtb betalactam: 0; GDH-TPI counter-1: 2; MazEF act: -11; CCHF vOTU inh: -37

Results for Cc1cnc(NC(=O)Nc2ccccc2)c(C)n1 ?
Mtb FBA inh: 59*; Mtb betalactam: -2; GDH-TPI counter-1: 9; MazEF act: 6; CCHF vOTU inh: -39; Mtb FBA inh conf: -5; GDH-TPI counter-2: -3

What do the screens show for `CCN1CCN(CCNC(=O)c2ccc3nc(-c4cccc(C)c4)c(-c4cccc(C)c4)nc3c2)CC1`?
Mtb FBA inh: 30*; Mtb betalactam: 60; GDH-TPI counter-1: 18; MazEF act: -18; CCHF vOTU inh: -62; Mtb FBA inh conf: 59*; GDH-TPI counter-2: 51*

How did CC(=O)c1ccc(NC(=O)c2ccc3nc(-c4ccco4)c(-c4ccco4)nc3c2)cc1 do in these assays?
Mtb FBA inh: -2; Mtb betalactam: 16; GDH-TPI counter-1: 23; MazEF act: 4

What do the screens show for `N#CCSc1n[nH]c2nc3c(c(=O)n12)C1(CCCCC1)Cc1ccccc1-3`?
Mtb FBA inh: 28*; Mtb betalactam: 2; GDH-TPI counter-1: 3; MazEF act: 12; CCHF vOTU inh: 18; Mtb FBA inh conf: -1; GDH-TPI counter-2: -3

How did CCOC(=O)C1(CC)Oc2ccccc2C(c2ccc(OC)cc2)=C1C(=O)OC (stereo not given) do in these assays?
Mtb FBA inh: -2; GDH-TPI counter-1: 5; MazEF act: -8; CCHF vOTU inh: 2

What do the screens show for `N#Cc1c2ccccc2nc2ccccc12`?
Mtb FBA inh: 28*; Mtb betalactam: 95; GDH-TPI counter-1: -2; MazEF act: 3; CCHF vOTU inh: -11; Mtb FBA inh conf: 182*; GDH-TPI counter-2: 117*

Results for Cc1ccc(C2C3=C(CC(C)(C)CC3=O)Nc3onc(C)c32)cc1 (stereo not given) ?
Mtb FBA inh: 46*; Mtb betalactam: 1; GDH-TPI counter-1: 5; MazEF act: 7; CCHF vOTU inh: -30; Mtb FBA inh conf: 3; GDH-TPI counter-2: -1

What do the screens show for `O=C(OCCN1CCN(C2CN(Cc3cn(Cc4ccc([N+](=O)[O-])cc4)nn3)S(=O)(=O)C2)CC1)c1cc2ccccc2o1` (stereo not given)?
CCHF vOTU inh: 2

Results for O=C(N[C@H](Cc1ccccc1)C(=O)N1CCN(C(=O)N2CCOCC2)CC1)[C@H]1O[C@@H](n2ccc(=O)[nH]c2=O)[C@H](O)[C@@H]1O ?
CCHF vOTU inh: -6

Results for Nc1c(C(=O)Nc2cccc(Cl)c2Cl)sc2nc(-c3cccnc3)ccc12 ?
Mtb FBA inh: -1; Mtb betalactam: 7; GDH-TPI counter-1: 7; MazEF act: -8; CCHF vOTU inh: -10

How did COC(=O)[C@]12C[C@H](CC(=O)NCCCN3CCCC3=O)C(=O)N(Cc3cccc4ccccc34)C1=C[C@H](C1CCCC1)O[C@@H]2C do in these assays?
CCHF vOTU inh: 4

How did CC(C)CNC(=O)c1c(N)n(Cc2ccc3c(c2)OCO3)c2nc3ccccc3nc12 do in these assays?
Mtb FBA inh: 27*; Mtb betalactam: -1; GDH-TPI counter-1: 12; MazEF act: -3; CCHF vOTU inh: -10; Mtb FBA inh conf: 79*; GDH-TPI counter-2: 66*

How did CCOC(=O)[C@]12CCCCC/C=C\1N(CCc1ccc(Cl)cc1)C(=O)[C@H]2CC(=O)NCc1cccc2ccccc12 do in these assays?
CCHF vOTU inh: 15

From PubChem BioAssay
